Experimental findings from PubChem BioAssay (NCATS) are described below.

Results filed as inconclusive are left out. Values without a mark were called inactive. Activity calls are given as the source filed them. The call rests on the fitted dose curve; in most records, active means well fitted inhibition curve with a large enough effect; inconclusive means small, poorly fitted or top-dose-only effect; inactive means no such curve, though single readings can be large or run the other way.

The target in the first experiment is Retinaldehyde dehydrogenase 3 (Homo sapiens) (UniProt P47895). As to the kind of experiment: qHTS for Inhibitors of the Aldehyde Dehydrogenase Family (ALDH1A3) Primary screen (AID 2061315).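 Further: plate controls were DMSO vehicle for no effect and reference inhibitor for full effect.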 The note with it: ALDH inhibition qHTS; series mostly up to 56 µM; activity change, negative = inhibition: at the top concentration. A general note: Quantitative high-throughput screening tests each substance at several concentrations.
For `N#Cc1c(-c2ccc(Br)cc2)no[n+]1[O-]`, the “activity change, negative = inhibition” value is 1.04%. For `O=S(=O)(c1ccccc1)N1CCN(c2nc(-c3ccc(Br)cc3)cs2)CC1`, the “activity change, negative = inhibition” value was 20.1%. On the same count and under the same terms, under `O=C(Nc1nc(-c2ccccc2)cs1)c1ccncc1NS(=O)(=O)c1ccc2ccccc2c1` stands 29.5%. On to `CCOC(=O)c1ccc(-n2cccc2/C=C2\NC(=O)NC2=O)cc1`, for which the “activity change, negative = inhibition” value was 10.7%.

Regarding `COc1ccc(C2=Nn3c(nnc3-c3cc(OC)ccc3OC)SC2)cc1`, the “activity change, negative = inhibition” value is 18.6%. For `Cc1nc(-c2ccccc2)oc1-c1ccc2ncnc(NCc3ncc[nH]3)c2c1`, the “activity change, negative = inhibition” value is -16.5%.

For `COc1ccc(C2=Nn3c(nnc3-c3ccc(OC)cc3)SC2)cc1`, the “activity change, negative = inhibition” value is 2.45%.

For `COc1ccc(C2Oc3ccccc3C(=O)N2Cc2ccccc2)cc1COc1ccc(NC(C)=O)cc1` (stereo unspecified), the “activity change, negative = inhibition” value is -1.59%. For the molecule `FC(F)(F)c1ccc(-c2ccc(CNc3nc(-c4ccccc4C(F)(F)F)nc4ccccc34)cc2)cn1`, the “activity change, negative = inhibition” value was -17.7%.

On to `CN(C)CCCNC(=O)c1ccc(-c2cnc3c(O)cccc3c2)cc1`, for which the “activity change, negative = inhibition” value was 0.377%.

Take `O=C(O)c1ccc(-n2cccc2/C=C2\SC(=O)N(Cc3ccc(F)cc3)C2=O)cc1`: the “activity change, negative = inhibition” value is 6.83%.

On to `COc1ccc(C2=Nn3c(nnc3-c3cccc(OC)c3OC)SC2)c(OC)c1`, for which the “activity change, negative = inhibition” value was -3%. With `O=C(Nc1cncc(Cc2ccccc2)c1)c1ccc(-c2cccc([N+](=O)[O-])c2)o1`, the “activity change, negative = inhibition” value is 3.01%. With `COc1ccc(OCc2cc(C3Nc4ccccc4C(=O)N3Cc3ccccc3)ccc2OC)cc1` (stereo unspecified), the “activity change, negative = inhibition” value is -0.82%. Turning to `O=C(NCCCCc1ccccc1)C1CCN(c2nc(-c3ccc(Br)cc3)cs2)CC1`, the “activity change, negative = inhibition” value is 14.5%. With `COc1ccc(C2c3c(ncn(CCN4CCOCC4)c3=N)Oc3ccc4ccccc4c32)cc1OC` (stereo unspecified), the “activity change, negative = inhibition” value is -1.56%. Still for that read-out and setting: under `FC(F)Oc1ccc(C2=Nn3c(nnc3-c3ccccc3C(F)(F)F)SC2)cc1OCC1CC1` stands 4.08%; under `Cc1ccnc(CC(=S)N2CCN(c3cccc(C(F)(F)F)c3)CC2)c1`, 27.8%. Still for that read-out and setting: then `N#Cc1nc(Nc2cccc(Cl)c2)nc(NC2CCCC2)n1`, with 15.8%; and `COc1ccc(C2Nc3ccccc3C(=O)N2CCc2ccc(Cl)cc2Cl)cc1COc1ccc(NC(C)=O)cc1` (stereo unspecified), with -1.1%. For the molecule `COc1cc2ncnc(N(C)Cc3csc(C)n3)c2cc1-c1ccc2c(c1)OCO2`, the “activity change, negative = inhibition” value is -10.4%. In the case of `CC(C)Oc1cccc(-c2cnc(N3CCC(C(N)=O)CC3)s2)c1`, the “activity change, negative = inhibition” value is 5.42%. The same measure, in the same setting: then `O=C(Nc1nc(-c2ccccc2)cs1)c1ccncc1NS(=O)(=O)c1ccc(Cl)cc1`, with 26.1%. Still for that read-out and setting: under `Cc1cc(-c2nnc3n2CCCC3)c(C)n1-c1ccccc1` stands -15%; under `CN(CC(=O)O)c1ncnc2ccc(-c3ccc4c(c3)OCO4)cc12`, -2.35%; under `COc1ccc(C2=Nn3c(nnc3-c3ccccc3OC)SC2)cc1`, 12.3%. On the same count and under the same terms, then `COc1ccc(C2Nc3ccccc3C(=O)N2CCCN(C)C)cc1COc1ccc(NC(C)=O)cc1` (stereo unspecified), with -9.38%; and `Cc1[nH]c2ccccc2c1C1=C(NCCc2ccc(F)cc2)C(=O)N(C)C1=O`, with -5%. As for `CNc1oc(-c2c[nH]c3ccccc23)nc1C#N`, the “activity change, negative = inhibition” value is -10.7%. Take `COc1ccc(NC(=O)CN(C)C(=O)c2cc3c(s2)CCC3)cc1`: the “activity change, negative = inhibition” value was -2.9%. Still for that read-out and setting: then `Cc1cc(-c2nnc3n2CCCCC3)c(C)n1-c1ccc(Cl)c(Cl)c1`, with 8.49%; and `N#Cc1nc(Nc2ccc(F)cc2)nc(NC2CCCC2)n1`, with -0.146%.

Turning to `O=C(CN1C(=O)N/C(=C\c2cn(-c3cccc(C(=O)O)c3)cn2)C1=O)Nc1ccccc1Cl`, the “activity change, negative = inhibition” value was 5.53%. Same read-out and setting: under `O=C([C@H](Cc1ccc(O[S+](=O)([O-])c2cccnc2)cc1)N[S+](=O)([O-])c1ccccn1)N1CCN(c2ccccc2)CC1` stands -9.98%; under `Fc1cnc(-c2ccccc2C(F)F)nc1NCC1CCN(c2cnccn2)CC1`, 4.16%. The same measure, in the same setting: then `COc1ccc(-c2nc3ccccc3c(=O)n2Cc2ccco2)cc1COc1ccc(NC(C)=O)cc1`, with -0.186%. For `CC(C)(C)OC(=O)NCCOCCOCCOCCn1ncc2c1CCCC2NC(=O)c1ccccn1` (stereo unspecified), the “activity change, negative = inhibition” value is -6.15%.

For `O=[S+]([O-])(Nc1ccc(-c2nc3ccccc3[nH]2)cc1)c1ccc2c(c1)OCO2`, the “activity change, negative = inhibition” value was 8.51%.

Take `CN1CCN(c2ccc(Nc3nn4c(=O)c5ccccc5nc4s3)cc2)CC1`: the “activity change, negative = inhibition” value was -3.42%.

A further experiment has as its target Aldehyde dehydrogenase 1A1 (Homo sapiens) (UniProt P00352). As to the kind of experiment: qHTS for Inhibitors of the Aldehyde Dehydrogenase Family (ALDH1A1) Confirmatory screens (AID 2061316). Further: nearly all actives have a fitted effect of over 65% in size. Further: potency means the concentration at half of the fitted maximal effect. On activity change, negative = inhibition: on the % scale 0 is the no-effect control and ±100 the full control effect. The note with it: ALDH inhibition qHTS; series mostly up to 47.3 µM; activity change, negative = inhibition: at the top concentration.
As for `O=S(=O)(c1ccccc1)N1CCN(c2nc(-c3ccc(Br)cc3)cs2)CC1`, the Potency is 10.1 µM (active). On the same count and under the same terms, under `O=C(Nc1nc(-c2ccccc2)cs1)c1ccncc1NS(=O)(=O)c1ccc2ccccc2c1` stands 8.96 µM (active). The same measure, in the same setting: then `COc1ccc(C2=Nn3c(nnc3-c3cc(OC)ccc3OC)SC2)cc1`, with 14.2 µM (active). Turning to `COc1ccc(C2=Nn3c(nnc3-c3ccc(OC)cc3)SC2)cc1`, the “activity change, negative = inhibition” value is -14.2%. Regarding `FC(F)(F)c1ccc(-c2ccc(CNc3nc(-c4ccccc4C(F)(F)F)nc4ccccc34)cc2)cn1`, the Potency is 7.98 µM (active). For the molecule `COc1ccc(C2=Nn3c(nnc3-c3cccc(OC)c3OC)SC2)c(OC)c1`, the “activity change, negative = inhibition” value was 62.8%. Take `O=C(Nc1cncc(Cc2ccccc2)c1)c1ccc(-c2cccc([N+](=O)[O-])c2)o1`: the Potency is 3.18 µM (active). On the same count and under the same terms, then `O=C(NCCCCc1ccccc1)C1CCN(c2nc(-c3ccc(Br)cc3)cs2)CC1`, with 8.96 µM (active). In the case of `FC(F)Oc1ccc(C2=Nn3c(nnc3-c3ccccc3C(F)(F)F)SC2)cc1OCC1CC1`, the result was inactive. As for `Cc1ccnc(CC(=S)N2CCN(c3cccc(C(F)(F)F)c3)CC2)c1`, the Potency was 10.1 µM (active).

In the case of `Cc1cc(-c2nnc3n2CCCC3)c(C)n1-c1ccccc1`, the Potency was 11.3 µM (active). On the same count and under the same terms, then `Cc1cc(-c2nnc3n2CCCCC3)c(C)n1-c1ccc(Cl)c(Cl)c1`, with 14.2 µM (active). On to `O=C(CN1C(=O)N/C(=C\c2cn(-c3cccc(C(=O)O)c3)cn2)C1=O)Nc1ccccc1Cl`, for which the “activity change, negative = inhibition” value is -35.8%. Consider `Cc1cc(C)nc(NC(=S)N2CC3CN(c4ncc(C(F)(F)F)cc4Cl)CC3C2)c1` (stereo unspecified), for which the Potency is 12.7 µM (active). With `O=C([C@H](Cc1ccc(O[S+](=O)([O-])c2cccnc2)cc1)N[S+](=O)([O-])c1ccccn1)N1CCN(c2ccccc2)CC1`, the Potency is 5.04 µM (active). Take `O=[S+]([O-])(Nc1ccc(-c2nc3ccccc3[nH]2)cc1)c1ccc2c(c1)OCO2`: the “activity change, negative = inhibition” value was -0.562%. Turning to `CN1CCN(c2ccc(Nc3nn4c(=O)c5ccccc5nc4s3)cc2)CC1`, the Potency is 12.7 µM (active).
